Results from PubChem BioAssay (NCI).
The panel holds about 83,000 compounds, 20% with a hit somewhere; the sample as a whole holds those more often.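 Percent growth is the endpoint: 0 to 100 indicates growth inhibition (40 means 60% inhibition), 0 means no net growth, and negative values indicate cell death.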 A number with no mark means an inactive call. Activity calls are given as the source filed them.

Tested on: OVCAR-4 ovarian
Experiment: NCI-60 one-dose screen, 48 h (100 = growth as untreated, 0 = no growth, -100 = all killed)
Details: 10 µM unless noted
Protocol: Growth inhibition of the OVCAR-4 human tumor cell line is measured as a screen for anti-cancer activity. Cells are grown in 96 well plates and exposed to the test compound for 48 hours. Compounds are tested at a single concentration, which is 10^-5 M for most compounds. The reported endpoint is percent growth (GI% or GIPRCNT), where numbers from 0 - 100% represent growth inhibition, and numbers from -100% - 0 represent cell death. For example, a value of 40 represents 60% growth inhibition. A value of 0 means no net growth occurred over the course of the experiment. A value of -40 indicates 40% of cells at the beginning of the experiment died by the end of the experiment. A value of -100 means all cells are dead at the end of the experiment.
NCI-60 Human Tumor Cell Lines Screen was performed using the standard one-dose NCI protocol, which is described in more detail at https://dtp.cancer.gov/discovery_development/nci-60/default.htm.
Compounds with GIPRCNT values below 10 were considered active. Activity score was based on GIPRCNT using the following formula: […]
Score is 0 for GIPRCNT values of 100 or above, 50 for GIPRCNT values of 0, and 100 for GIPRCNT values of -100.

Row | Compound | growth
1 | C(=C\c1ccccc1)/CN1CCN(C(c2ccccc2)c2ccccc2)CC1 | 87.1%
2 | CCOC(=O)c1c(-c2cc(OC)c(OC)c(OC)c2)csc1N | 118%
3 | COc1ccc(/C=N/OCC(O)CN2CCC(O)CC2)cc1OC1CCCC1 (stereo not given) | 100%
4 | NC(=O)c1cc(I)ccc1NC(=O)COc1ccccc1 | 78.9%
5 | COC(=O)[C@@]12CC[C@@H](C)[C@]3(C[C@@H](c4ccoc4)OC3=O)[C@H]1CC[C@@H]1O[C@@]12C | 104%
6 | COc1ccc(-c2nc(Nc3ccc(F)cc3)nc(Nc3ccc4c(c3)nc(C)n4Cc3ccccc3)n2)cc1 | 42.6%
7 | COc1nc2c(cc1S(=O)(=O)c1ccccc1)CCc1c-2cnn1-c1ccccc1Cl | 67.8%
8 | N#Cc1c(-c2cccc(F)c2)cc(-c2ccc(Br)s2)[nH]c1=O | 92%
9 | COc1nc2c(cc1S(=O)(=O)c1ccccc1)CCc1c-2cnn1-c1cccc(Cl)c1 | 87%
10 | CCCN(CCC)c1ccc(/C=C/c2ccc3cc(OCC)ccc3n2)cc1 | 80.8%
11 | O=c1[nH]c(=O)n(Cc2ccc(F)cc2)cc1F | 108% [50 µM]
12 | Cc1ccc2nc(NC(=O)CSC(=S)N3CCN(C)CC3)sc2c1 | 100%
13 | O=S(=O)(Nc1ncccn1)c1ccc(Nc2ccc3nnc(-c4ccncc4)n3n2)cc1 | 93.8%
14 | CCN(CC)CCCNc1ccc(C)c2sc3ccccc3c(=O)c12 | 64.8%
15 | O=C(Nc1ccccc1)Oc1cccc2cccnc12 | 76.8%
16 | O=C(c1cnn2c1NC(c1ccc(F)cc1)C2)N1CCCCC1 (stereo not given) | 98.7%
17 | N#Cc1ccc(C(F)(F)F)nc1N1CCC(C(=O)Nc2ccc(Cl)cc2)CC1 | 69.1%
18 | COc1ccc(-c2nc3sc(C)nn3c2-c2nc3cc(C)c(C)cc3[nH]2)cc1 | 94.1%
19 | O=C1NC(=O)C(CSc2ccccc2)(c2ccccc2)N1 (stereo not given) | 111%
20 | CCCCCCCCCCCCSC1=CC(=O)C=CC1=O | 57.1%

Row | Compound | growth
21 | CCCCc1ccc(C(O)(CCN2CC3CCC(CC3)C2)c2ccccc2)cc1 (stereo not given) | 97%
22 | O=C(c1ccccc1)C(Br)C(Br)c1cccc([N+](=O)[O-])c1 (stereo not given) | 29.3%
23 | Cc1nc2cc(Nc3nc(NCCO)nc(Nc4ccc(F)cc4)n3)ccc2n1Cc1ccccc1 | 95.3%
24 | COc1cc(/C=C/C(=O)CC(=O)/C=C/c2cc(Br)c(OC)c(OC)c2)cc(Br)c1OC | 103%
25 | Clc1nc(-c2ccccn2)nc2sc3c(c12)CCCCCC3 | 85.7%
26 | Cc1c(C(=O)Nc2nc(-c3ccccc3)cs2)nnn1-c1ccccc1Br | 19.6% [50 µM]
27 | N#Cc1c(O)c2c(c(O)c1C#N)C(=O)c1ccccc1C2=O | 10.9%
28 | O=c1c2cc(F)ccc2oc2c(NCCNCCO)nc3ccccc3c12 | 37.3%
29 | COc1cccc2c(=O)c3c(sc12)c(NCCN(C)C)nc1ccccc13 | -14.4% (active)
30 | O=C1/C(=C/c2ccc(F)cc2)CN(Cc2cn(CCNc3ccnc4cc(Cl)ccc34)nn2)C/C1=C\c1ccc(F)cc1 | 23.3%
31 | Cc1ccc(C(=O)Nc2ccccc2N)cc1 | 99.5%
32 | COc1ccc(-n2ncc3c4nc(OC)c(S(=O)(=O)c5ccccc5)cc4ccc32)cc1 | 45.5%
33 | COc1ccc(OC)c2ncccc12 | 102%
34 | Brc1ccc(SCN(CSc2ccc(Br)cc2)Cc2ccccc2)cc1 | 75.5%
35 | Clc1ccc2c(N3CCN(c4ccnc(NC5CCCCC5)n4)CC3)ccnc2c1 | 42.3%
36 | COc1ccc(-c2c(-c3cc4c(c(OC)c3OC)OCO4)noc2N)cc1 | 55%
37 | COc1ccccc1/C=C/C(=O)/C=C/c1ccccc1O | 12.6%
38 | CN1CCN(CCCn2c3c(sc4ncccc43)c(=O)n3nnc(-c4ccccc4)c23)CC1 | -61.4% (active)
39 | C[C@H]1C(=O)C23CCC1C[C@@]21O[C@@H]2C(C)(C)C=CC(=O)C23COC1=O | 108%
40 | Cc1ccc(-c2c3c(N)c4c(nc3nc3c2c(C)nn3-c2ccccc2)CCCC4)cc1 | 96%
